Consider 57 molecules from PubChem BioAssay (NCATS).

Molecules are shown by their SMILES. Results filed as inconclusive are left out. Some compounds were tested as several samples or in several runs, with calls that do not always agree. Active and inactive are the calls of the source. Unless noted, the call rests on the fitted dose curve; in most records, active means well fitted curve in the direction sought with a large enough effect; inconclusive means small, poorly fitted or top-dose-only effect, or another doubt; inactive means no such curve, though single readings can be large; an effect the other way counts as inactive or inconclusive.

Assay [1] concerns the target Voltage-gated inwardly rectifying potassium channel KCNH2 (Homo sapiens) (UniProt Q12809). Kind of assay: qHTS Assay for Small Molecule Inhibitors of the Human hERG Channel Activity (AID 588834).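 Further: lower thallium flux fluorescence means stronger hERG block; nearly all actives have a fitted effect of over 50% in size.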 Further: potency means the concentration at half of the fitted maximal effect. The method, boiled down: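 hERG block measured as reduced thallium-dye (FluxOR) fluorescence after stimulation buffer addition, read over 2 min. Cells were hERG-BacMam-transduced U2OS exposed to compound ~10 min […]; concentration-response fitted with Hill equation for AC50.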
For orientation: Quantitative high-throughput screening tests each substance at several concentrations.

The target in assay [2] is Luciferin 4-monooxygenase (Photinus pyralis) (UniProt P08659). Kind of assay: Biochemical firefly luciferase enzyme assay for NPC (AID 624030). Further: nearly all actives have a fitted effect of over 70% in size. Further: potency means the concentration at half of the fitted maximal effect. The method, boiled down: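 Purified P. pyralis luciferase at 10 nM in 50 mM Tris Acetate (final), luminescence read within 5 minutes of enzyme addition to compounds. Activity normalised to PTC124 versus DMSO; concentration-response curves classed by r2, magnitude and activity.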

Assay [3] is described as follows: S16 Schwann cell viability assay (CellTiter-Glo assay) (AID 624031).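 Further: native untransfected S16 rat Schwann cells; cellular ATP luminescence as a viability measure; series mostly up to about 58 µM; nearly all actives have a fitted effect of over 70% in size.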 The method, boiled down: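 Parental S16 cells, 24 h compound, 37 °C. ATP-luminescence viability; DMSO = 0% activity, empty wells as reference; curves classified by fit quality and efficacy.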
(In ATP-based viability assays light output follows the ATP content of the culture.)

A short description of assay [4]: S16 Schwann cell PMP22 intronic element firefly luciferase assay (AID 624032). Further: nearly all actives have a fitted effect of over 30% in size. Further: potency means the concentration at half of the fitted maximal effect. The method, boiled down:
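Rat S16 Schwann cells stably carrying firefly luciferase driven by a PMP22 intronic element, in 10% FBS, treated 24 h at 37 C. ONE-Glo luminescence normalized to PTC124 control and DMSO (0%); curves classed by r2, magnitude and activity.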

A short description of assay [5]: S16 Schwann cell PMP22 intronic element beta-lactamase assay (AID 624044; calls by dose curve; further: nearly all actives have a fitted effect of over 15% in size). The method, boiled down:
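Beta-lactamase reporter under a PMP22 intronic regulatory element in stable S16 rat Schwann cells; 24 h compound exposure. 460 nm blue signal normalized between DMSO (0%) and potassium clavulanate, with 535 nm FRET tracking viability; curves classed by r2 and response.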

In assay [6] the target is Glutaminase kidney isoform, mitochondrial (Homo sapiens) (UniProt O94925). Kind of assay: qHTS for Inhibitors of Glutaminase (GLS): LOPAC Validation (AID 624146).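 Further: glutamate product detected by oxidase and peroxidase coupled Amplex red fluorescence gain; series mostly up to about 46 µM; nearly all actives have a fitted effect of over 60% in size.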 The method, boiled down: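 Glutamate formation by hKGA was monitored fluorometrically using coupled glutamate oxidase, HRP and Amplex Red. Substrate was added as 1 mM L-glutamine solution; incubation was 30 min at RT after an initial read.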
Glutaminase kidney isoform, mitochondrial (Homo sapiens), sequence (O94925 whole entry, looked up, canonical isoform): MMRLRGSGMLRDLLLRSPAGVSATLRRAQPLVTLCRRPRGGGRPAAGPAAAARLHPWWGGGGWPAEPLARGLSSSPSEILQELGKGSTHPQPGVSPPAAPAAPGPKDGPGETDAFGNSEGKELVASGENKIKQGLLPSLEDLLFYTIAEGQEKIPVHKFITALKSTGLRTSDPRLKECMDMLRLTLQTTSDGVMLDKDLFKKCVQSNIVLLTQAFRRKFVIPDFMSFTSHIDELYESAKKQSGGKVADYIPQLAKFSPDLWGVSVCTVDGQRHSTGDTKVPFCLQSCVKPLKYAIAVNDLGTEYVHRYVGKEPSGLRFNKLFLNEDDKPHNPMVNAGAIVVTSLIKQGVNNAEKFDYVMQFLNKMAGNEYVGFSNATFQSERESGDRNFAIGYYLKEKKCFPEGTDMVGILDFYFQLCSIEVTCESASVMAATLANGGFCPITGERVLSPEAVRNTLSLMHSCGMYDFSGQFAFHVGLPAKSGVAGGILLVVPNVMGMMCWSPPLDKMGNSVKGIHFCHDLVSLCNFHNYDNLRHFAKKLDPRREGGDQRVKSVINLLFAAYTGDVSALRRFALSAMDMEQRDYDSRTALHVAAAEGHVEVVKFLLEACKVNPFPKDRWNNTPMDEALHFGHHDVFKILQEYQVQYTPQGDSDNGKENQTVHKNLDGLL

Voltage-gated inwardly rectifying potassium channel KCNH2 (Homo sapiens), sequence (Q12809 whole entry, looked up): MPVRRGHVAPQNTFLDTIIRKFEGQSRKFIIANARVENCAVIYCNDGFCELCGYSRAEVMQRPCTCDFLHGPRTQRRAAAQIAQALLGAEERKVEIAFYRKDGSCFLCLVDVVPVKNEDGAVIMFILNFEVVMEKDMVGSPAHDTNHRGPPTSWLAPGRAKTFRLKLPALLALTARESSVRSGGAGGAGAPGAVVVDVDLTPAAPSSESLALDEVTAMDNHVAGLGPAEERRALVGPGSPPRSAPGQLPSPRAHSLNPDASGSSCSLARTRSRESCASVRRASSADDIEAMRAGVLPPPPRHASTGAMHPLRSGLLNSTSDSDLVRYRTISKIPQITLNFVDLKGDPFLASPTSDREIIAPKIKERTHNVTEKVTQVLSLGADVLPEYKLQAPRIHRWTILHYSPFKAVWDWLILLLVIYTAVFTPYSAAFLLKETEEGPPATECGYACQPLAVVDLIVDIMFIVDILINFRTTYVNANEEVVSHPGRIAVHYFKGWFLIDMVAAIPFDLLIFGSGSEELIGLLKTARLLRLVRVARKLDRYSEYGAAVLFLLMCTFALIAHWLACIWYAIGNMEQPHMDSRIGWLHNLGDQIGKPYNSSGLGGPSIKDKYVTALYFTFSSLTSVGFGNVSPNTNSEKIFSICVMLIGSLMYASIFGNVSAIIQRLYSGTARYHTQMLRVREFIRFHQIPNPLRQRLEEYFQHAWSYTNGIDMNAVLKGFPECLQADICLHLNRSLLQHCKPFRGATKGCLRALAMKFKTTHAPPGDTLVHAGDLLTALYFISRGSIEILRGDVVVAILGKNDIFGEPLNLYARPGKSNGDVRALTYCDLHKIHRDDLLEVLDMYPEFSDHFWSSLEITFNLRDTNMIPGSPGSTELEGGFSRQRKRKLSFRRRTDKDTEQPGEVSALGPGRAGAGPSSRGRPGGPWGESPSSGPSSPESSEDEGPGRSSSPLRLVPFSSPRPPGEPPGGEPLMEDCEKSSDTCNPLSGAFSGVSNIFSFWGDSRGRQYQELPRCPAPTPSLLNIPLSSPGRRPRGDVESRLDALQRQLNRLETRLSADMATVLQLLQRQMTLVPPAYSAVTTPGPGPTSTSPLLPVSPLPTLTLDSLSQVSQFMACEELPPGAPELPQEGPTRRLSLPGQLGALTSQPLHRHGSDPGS
Luciferin 4-monooxygenase (Photinus pyralis), sequence (P08659 whole entry, looked up): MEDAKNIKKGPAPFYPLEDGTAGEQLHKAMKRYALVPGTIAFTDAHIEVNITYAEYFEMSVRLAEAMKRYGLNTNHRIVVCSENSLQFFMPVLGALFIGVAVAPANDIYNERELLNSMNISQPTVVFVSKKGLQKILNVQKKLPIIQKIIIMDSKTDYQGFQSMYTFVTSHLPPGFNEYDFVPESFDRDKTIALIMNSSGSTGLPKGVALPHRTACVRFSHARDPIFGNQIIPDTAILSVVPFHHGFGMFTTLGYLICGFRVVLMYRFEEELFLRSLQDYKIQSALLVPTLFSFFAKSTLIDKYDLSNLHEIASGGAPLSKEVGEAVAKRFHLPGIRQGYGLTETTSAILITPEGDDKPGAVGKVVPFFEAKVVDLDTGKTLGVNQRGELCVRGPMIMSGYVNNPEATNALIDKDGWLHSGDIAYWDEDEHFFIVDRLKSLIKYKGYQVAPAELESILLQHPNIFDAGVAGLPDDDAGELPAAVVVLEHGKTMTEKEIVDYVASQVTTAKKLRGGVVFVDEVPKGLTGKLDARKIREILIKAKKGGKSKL

Consider `CCS(=O)(=O)C(C)(C)S(=O)(=O)CC`, for which the Potency entry in assay [1], in assay [2], in assay [3] and in assay [4] was “inactive” in each case.
Take `C[C@]12C=CC(=O)C=C1CC[C@@H]1[C@@H]2CC[C@@]2(C)[C@H]1CC[C@]2(C)O`: the Potency entry in assay [1], in assay [2], in assay [3], in assay [4] and in assay [5] was “inactive” each time.
On to `C[N+]1(CCC(C(N)=O)(c2ccccc2)c2ccccc2)CCCCC1`, for which the Potency result in assay [1], in assay [2], in assay [3] and in assay [4] was “inactive” throughout.
`c1cc2c(c(N3CCNCC3)c1)OCCO2`: the Potency entry in assay [1], in assay [2], in assay [3] and in assay [4] was “inactive” in each case.
For `CNC(=O)NC(O)C(Cl)(Cl)Cl` (stereo unspecified), the Potency entry in assay [1], in assay [2], in assay [3] and in assay [4] was “inactive” each time.
Consider `C[C@@H]1CC[C@H]2[C@@H](C)C(=O)O[C@@H]3O[C@@]4(C)CC[C@@H]1[C@]32OO4`, for which, in assay [1], the Potency result was “inactive”.
On the same count and under the same terms, the result for `C[C@@H]1O[C@@H](O[C@@H]2C=C3CC[C@@H]4[C@H](CC[C@]5(C)[C@@H](c6ccc(=O)oc6)CC[C@]45O)[C@@]3(C)CC2)[C@H](O)[C@H](O)[C@H]1O` reads “inactive”; that for `C[C@H](N)[C@H](O)c1ccc(O)c(O)c1`, “inactive”.
Regarding `CC(C)(O)C(Cl)(Cl)Cl`, the Potency result in assay [1], in assay [2], in assay [3] and in assay [4] was “inactive” throughout.
Take `NC(N)=N/N=C/c1c(Cl)cccc1Cl`: the Potency result in assay [1] is “inactive”.
As to `CCC1(c2cccc(O)c2)CCCCN(C)C1` (stereo unspecified), the Potency entry in assay [1] is “inactive”.
Still for that read-out and setting: the result for `c1cc(CN2CCCCC2)cc(OCCCNc2nc3ccccc3s2)c1` reads 12.6 µM (active); that for `C#C[C@]1(O)C=C[C@H]2[C@@H]3CCC4=CC(=O)CC[C@@H]4[C@H]3CC[C@@]21CC`, “inactive”.
Take `CC(C)=C[C@@H]1[C@@H](C(=O)OCc2coc(Cc3ccccc3)c2)C1(C)C`: the Potency entry in assay [1] was “inactive”.
For the molecule `O=C(CCCN1CCC(n2c(=O)[nH]c3ccccc32)CC1)c1ccc(F)cc1`, in assay [1], the Potency is 0.355 µM (active). Besides, the Potency entry in assay [2], in assay [3] and in assay [4] was “inactive” in each case.
Consider `C[C@@H]1CN(C2CCC(C#N)(c3ccc(F)cc3)CC2)CC[C@]1(C(=O)O)c1ccccc1` (stereo partly specified), for which, in assay [1], the Potency result was “inactive”.
Turning to `Cc1ncc2n1-c1ccc(Cl)cc1C(c1ccccc1F)=NC2`, the Potency result in assay [1], in assay [2] and in assay [3] was “inactive” throughout.
Turning to `O=C(O)CNC(=O)c1ccccc1I`, the Potency result in assay [2] is “inactive”.
Regarding `COc1ccc2[nH]cc(CCN(C(C)C)C(C)C)c2c1`, in assay [2], the Potency result was “inactive”.
The same measure, in the same setting: the result for `CCc1cc(OC)c(C[C@H](C)N)cc1OC` reads “inactive”.
For the molecule `COC(=O)C1=CCCN(C)C1`, the Potency result in assay [1], in assay [2], in assay [3] and in assay [4] was “inactive” each time. Besides, the outcome in assay [6] was inactive.
Take `O=C(N[C@@H]1N=C(c2ccccc2F)c2cccc3c2N(CC3)C1=O)c1cc2ccccc2[nH]1`: the Potency result in assay [2] is “inactive”.
Regarding `CC[C@H]1C[C@H]2[C@@H]3CCC4=CC(=O)CC[C@@H]4[C@H]3CC[C@]2(C)[C@H]1O`, in assay [2], the Potency result is “inactive”.
Still for that read-out and setting: the result for `C[C@]12CC[C@H]3[C@@H](CCC4=CC(=O)CC[C@@H]43)[C@@H]1CC[C@@H]2O` reads “inactive”; that for `c1ccc(CCNc2nc(-c3ccccc3)cs2)cc1`, 1.61 µM (active).
`C#C[C@]1(O)CC[C@H]2[C@@H]3CCC4=CC(=O)CCC4=C3C=C[C@@]21CC`: the Potency result in assay [1], in assay [2] and in assay [5] was “inactive” each time.
Take `COc1ccc(OC)c(CC(C)N)c1` (stereo unspecified): the Potency result in assay [2] is “inactive”.
Consider `CN(C)CCc1c[nH]c2ccc(O)cc12`, for which the Potency result in assay [2] is “inactive”.
For `C[C@]12CC[C@H]3[C@@H](CC=C4C[C@@H](O)CC[C@@]43C)[C@@H]1CC[C@@H]2O`, the Potency result in assay [1], in assay [2] and in assay [4] was “inactive” in each case.
Regarding `COc1ccc(C(=O)N2CCCC2=O)cc1`, the Potency entry in assay [1], in assay [2], in assay [3] and in assay [4] was “inactive” throughout. The result in assay [6] was inactive.
Turning to `CN1C(=O)CN=C(c2ccccc2)c2cc(Cl)ccc21`, the Potency result in assay [2] was “inactive”.
For the molecule `Nc1ccc(N)cc1`, the Potency entry in assay [1] and in assay [5] was “inactive” each time.
As to `CN1C(=O)CN=C(c2ccccc2)c2cc([N+](=O)[O-])ccc21`, the Potency entry in assay [1], in assay [2], in assay [3], in assay [4] and in assay [5] was “inactive” in each case.
In the case of `COc1cc(CC(C)N)c(OC)cc1Br` (stereo unspecified), the Potency result in assay [2] was “inactive”.
As for `CC(C)(C)OC(=O)c1ncn2c1[C@@H]1CCCN1C(=O)c1c(Br)cccc1-2`, the Potency entry in assay [1], in assay [2], in assay [3], in assay [4] and in assay [5] was “inactive” each time.
Consider `CN(C)CCc1c[nH]c2cccc(O)c12`, for which, in assay [2], the Potency entry is “inactive”.
For the molecule `NC(=O)CN1CCCC1=O`, the Potency result in assay [1], in assay [2], in assay [3] and in assay [4] was “inactive” in each case. Also, in assay [6], the molecule was called inactive.
For the molecule `CC(=O)OC1(c2ccccc2)CCN(CCc2ccccc2)CC1`, in assay [2], the Potency result is “inactive”.
On the same count and under the same terms, the result for `CC1N=C(N)OC1c1ccccc1` (stereo unspecified) reads “inactive”; that for `Cc1cccc(Cc2cnc[nH]2)c1C`, “inactive”; that for `Cc1nc2ccccc2c(=O)n1-c1ccccc1Cl`, “inactive”.
Still for that read-out and setting: then `c1ccc2c(c1)Sc1ccccc1N2CC1CN2CCC1CC2` (stereo unspecified), with “inactive”.
As to `NC(=O)OCCCc1ccccc1`, the Potency result in assay [1], in assay [2], in assay [3], in assay [4] and in assay [5] was “inactive” throughout.
For the molecule `C[N+](C)(C)CCCCCCCCCC[N+](C)(C)C`, the Potency result in assay [2] is “inactive”.
On the same count and under the same terms, then `CCCOC(=O)Cc1ccc(OCC(=O)N(CC)CC)c(OC)c1`, with “inactive”.
Take `CC(C)[N+](C)(CCC(C(N)=O)(c1ccccc1)c1ccccc1)C(C)C`: the Potency result in assay [1], in assay [2], in assay [3], in assay [4] and in assay [5] was “inactive” in each case.
Take `CC(Cc1ccc2c(c1)OCO2)NO` (stereo unspecified): the Potency result in assay [2] was “inactive”.
`CCC1(CC)C(=O)NC(=O)NC1=O`: the Potency entry in assay [1], in assay [2], in assay [3], in assay [4] and in assay [5] was “inactive” throughout.
For the molecule `CNC(C)Cc1ccc2c(c1)OCO2` (stereo unspecified), the Potency result in assay [2] is “inactive”.
Still for that read-out and setting: the result for `CCC(=O)OC1(c2ccccc2)CCN(C)CC1` reads “inactive”; that for `CCOC(=O)NC(C)(C)Cc1ccc(Cl)cc1`, “inactive”.
For `CN1C[C@@H](NS(=O)(=O)N(C)C)C[C@@H]2c3cccc4c3c(cn4C)C[C@H]21`, the Potency result in assay [1], in assay [2] and in assay [4] was “inactive” in each case.
Take `O=C(O)c1nn(Cc2ccc(Cl)cc2Cl)c2ccccc12`: the Potency entry in assay [1], in assay [2], in assay [3], in assay [4] and in assay [5] was “inactive” throughout. Besides, the molecule was called inactive in assay [6].
For the molecule `CC(C)NCC(O)c1ccc(N)c(C#N)c1` (stereo unspecified), the Potency entry in assay [1], in assay [2], in assay [3], in assay [4] and in assay [5] was “inactive” each time.
With `COc1cc(CC(C)N)cc2c1OCO2` (stereo unspecified), the Potency entry in assay [2] was “inactive”.
As for `CC[C@]1(O)CC[C@H]2[C@@H]3CCC4=CCCC[C@@H]4[C@H]3CC[C@@]21C`, the Potency entry in assay [1], in assay [2] and in assay [5] was “inactive” in each case. Also, the Potency in assay [4] was 9.07 µM (active).
With `CCN(CC)CCOC(=O)C(C)(c1ccccc1)c1ccccc1`, in assay [1], the Potency was 3.55 µM (active). The Potency entry in assay [2], in assay [3], in assay [4] and in assay [5] was “inactive” each time.
